HT1080-NT tox = kills 2HG-producing HT-1080-NT fibrosarcoma cells; HT-1080-NT fibrosarcoma viability, CellTiter-Glo ATP luminescence, 48 h; Potency, µM (top dose mostly 46.1 µM), without a hit: at the top dose activity, negative = less viability, most hits filed as cytotoxic; 360,000 tested, 1.6% active;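 also: NT is the 2HG producing partner of a matched IDH1 knockdown line; potency is read from the fitted curve at half-maximal effect; 0% = DMSO-treated cells and -100% = media-only wells without cells; nearly all actives have a fitted effect of over 55% in size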
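Compounds were tested in concentration-response format on HT-1080-NT cells for 48 hours at 37 degrees C. Cell viability came from CellTiter-Glo luminescence; curves were classified by r2, response magnitude and activity.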
TDP1 cell noCPT = qHTS for Inhibitors of human tyrosyl-DNA phosphodiesterase 1 (TDP1): qHTS in cells in absence of CPT; Potency, µM (doses to about 46.2 µM), for inactives: at the highest dose activity change, negative = growth inhibition, hits mostly inhibitors; DT40 Tdp1-/- hTDP1 cells, no CPT, ATP luminescence, 48 h; 420,000 tested, 15% active; AID 686978, 2013; also: potency is read from the fitted curve at half-maximal effect; nearly all actives have a fitted effect of over 55% in size
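Luminescent ATP content (CellTiter-Glo) served as the growth readout. Knockout chicken DT40 cells expressing human TDP1 were exposed to compounds without camptothecin for a minimum 48 hr at 37 °C.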
TDP1 cell CPT = growth inhibition of DT40 Tdp1-/-;hTDP1 cells with camptothecin (screen for TDP1 inhibitors); chicken DT40 Tdp1-/-;hTDP1 cells + 20 nM CPT, ATP luminescence, 48 h; Potency, µM (top dose mostly 46.2 µM), without a hit: top-dose activity change, negative = growth inhibition, usual class: inhibitors; 420,000 tested, 12% active; AID 686979; also: potency is read from the fitted curve at half-maximal effect; nearly all actives have a fitted effect of over 55% in size
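Chicken DT40 Tdp1-/- cells complemented with human TDP1, 400 cells/well, exposed to compounds plus 20 nM camptothecin for at least 48 h at 37 C; viability read as ATP content by CellTiter-Glo luminescence.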
IL1B secr inh = blocks inflammasome-driven IL-1 beta release | 360,000 tested, 4.7% active | activity change, % at 57.5 µM | THP-1 LPS/ATP IL-1B secretion, AlphaLISA, 16 h; active compounds read low; in the data active = activity change below about -50%; inconclusive = mostly about -30% to -49%
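Secreted IL-1B measured by AlphaLISA bead assay after 16 h compound exposure of THP-1 cells; compounds (final up to 57.5 uM) added 1 h before LPS (250 ng/mL) and ATP (1.25 mM) stimulation; lower signal means less secretion.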
HT1080 IDH1KD tx = HT-1080 IDH1 knockdown cell toxicity (counter line) | HT-1080 IDH1 knockdown viability, ATP luminescence, 48 h | Potency, µM (series often up to 46.1 µM), without a hit: top-dose activity, negative = toxicity, actives largely listed as cytotoxic | 360,000 tested, 2% active;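 also: potency is read from the fitted curve at half-maximal effect; 0% = DMSO wells and -100% = cell-free medium wells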
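Assay cells: HT-1080 with IDH1 knockdown, 750 per well, RPMI/5% FBS. Exposure: 48 h at 37 °C following 2 h pre-incubation. Read: CellTiter-Glo luminescence; fitted concentration-response, curve class assigned.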
Active calls of the source: *; i = inactive; ? = inconclusive; · = no result given; [ ] = remark or other dose. A selection: hits, their analogues and other compounds. The true share with any hit is near 19%. Unless noted, calls follow the shape of the dose curve; as a rule, active = well fitted curve in the direction sought with a large enough effect; inconclusive = small, poorly fitted or top-dose-only effect, or another doubt; inactive = no such curve, though single readings can be large; an effect the other way counts as inactive or inconclusive. Unless noted, % is scaled to controls: 0 for no effect and ±100 for the full control effect.

SMILES | HT1080-NT tox | TDP1 cell noCPT | TDP1 cell CPT | IL1B secr inh | HT1080 IDH1KD tx
CCc1ccc(OCCCC(=O)Nc2ccc(S(=O)(=O)Nc3cc(C)nc(C)n3)cc2)cc1 | -15.3% | -9.5% | -0.6% | 13.1 | -23.9%
COc1cc(NC(=O)COc2cccc3c2OC(C)(C)C3)cc(OC)c1OC | -1.4% | 8.2µM* | 13µM* | 0.0 | -1.3%
COP(=O)(c1ccc(N(C)C)cc1)C(O)c1ccccc1 (stereo unspecified) | 23.1% | 0.0% | 6.1% | -21.6 | -2.5%
O=C(NC(=S)N1CCN(c2ccc(Cl)cc2[N+](=O)[O-])CC1)c1cccs1 | -2.9% | 20.6µM* | 9.2µM* | 25.8 | -3.7%
O=C(Nc1ccc(Cl)c(C(F)(F)F)c1)[C@@H]1CC=C[C@@H]2CCN(C3CCCCC3)C(=O)[C@@H]21 | 6.9% | 16.4µM* | ? | 29.6 | 16.5%
Cc1cnc(CNc2ccnc(-c3cccc(NS(C)(=O)=O)c3)n2)cn1 | · | 0.3% | 6.3% | · | ·
CC(OC(=O)c1cccc(S(=O)(=O)N2CCCC2)c1)C(=O)NC1CCCCC1C (stereo unspecified) | -2.7% | 7.1% | 8.2% | 32.0 | -14.8%
Cc1ccccc1NC1c2ccccc2C(=O)N1Cc1ccco1 (stereo unspecified) | 0.0% | -30.4% | -8.3% | 24.9 | -16.8%
O=C(COC(=O)c1cc([N+](=O)[O-])ccc1N1CCOCC1)NCc1ccccc1 | -7.2% | -11.3% | -5.7% | -16.5 | -4.1%
O=C1C(Nc2ccccc2)=C(NS(=O)(=O)c2ccccc2)C(=O)c2ccccc21 | -16.9% | ? | -29.1% | -8.8 | -14.1%
C/C(=N\NC(=O)c1ccoc1C)c1ccc(Cl)s1 | 1.3% | 4.2% | 5.2% | ? | 6.0%
CCn1c(SCC(=O)Nc2cccc(C(C)=O)c2)nnc1C(C)C | -4.9% | -4.9% | -24.2% | -15.3 | -0.7%
CCCNC(=O)c1cc(S(=O)(=O)N2CCCCC2)c[nH]1 | -10.7% | -12.6% | 1.1% | 6.4 | 9.6%
CCN1CCN(c2nc(N)c([N+](=O)[O-])c(Nc3ccc(C)c(C)c3)n2)CC1 | 11.7% | 16.4µM* | ? | 11.2 | 10.5%
CN(C)C(=O)c1cn(-c2ccccc2)nc1-c1cccc([N+](=O)[O-])c1 | 11.2% | -17.7% | 2.5% | -16.2 | 9.3%
Cc1ccc(NC(=O)c2ccc(NCCCN3CCOCC3)c([N+](=O)[O-])c2)cc1Cl | 18.4µM* | 20.6µM* | ? | -66.6* | 18.4µM*
COCCNC(=O)C1CCCN(C(=O)COc2ccc(Cl)cc2Cl)CC1 (stereo unspecified) | 27.3% | -13.7% | -10.5% | -6.9 | 17.1%
COc1cccc(-c2nc(NC(C)C)c3ccccc3n2)c1O | ? | 20.6µM* | ? | ? | ?
COc1ccc(CNc2nc(-c3cccnc3)nn2C(=O)c2cccs2)cc1 | 4.9% | ? | ? | -5.5 | 9.2%
COc1ccc(CCNC(=O)c2cccnc2SC)cc1 | 8.2% | 0.4% | 11.1% | 31.0 | 18.3%
COc1cc(C(=O)NC(=S)Nc2ccccc2N2CCCC2)cc(OC)c1OC | ? | 20.6µM* | ? | -9.2 | ?
Cc1cccn2c(=O)c3cc(C(=O)N4c5ccccc5CC4C)n(C)c3nc12 (stereo unspecified) | 15.8% | 16.4µM* | 18.4µM* | 58.2 | 8.1%
COc1ccc(-c2nnc(NC(=O)c3ccc([N+](=O)[O-])o3)o2)c(OC)c1 | -0.6% | 18.4µM* | ? | -18.5 | -1.6%
Cc1ccc(C2=NNC(c3ccc(Cl)cc3)=Nc3ccccc32)o1 | -13.6% | 11.6µM* | 13µM* | -1.6 | -9.3%
CC(C)n1cc(/C=C2\NC(=O)N(c3cccc(Cl)c3)C2=O)c2ccccc21 | ? | ? | ? | 39.6 | -26.1%
SMILES | HT1080-NT tox | TDP1 cell noCPT | TDP1 cell CPT | IL1B secr inh | HT1080 IDH1KD tx
COc1ccc(NC(=O)c2ccc(NCCCN3CCOCC3)c([N+](=O)[O-])c2)cc1 | 4.2% | 18.4µM* | 20.6µM* | ? | 0.2%
COc1ccc(N2CCN(CC(=O)Nc3ccccc3C(=O)NCc3ccccc3)CC2)cc1 | -13.0% | 18.4µM* | 14.6µM* | 3.1 | -8.8%
CN1C(=O)c2ccc(C(=O)Nc3ccccc3O)cc2C1=O | 15.6% | -2.8% | -0.5% | 28.7 | 9.6%
Cc1ccc(NC(=O)c2oc3ccccc3c2NC(=O)Cc2ccccc2)cc1 | · | ? | 16.4µM* | · | ·
Cc1c(N=Nc2ccc(O)cc2)c(=O)n(-c2ccccc2)n1C | -11.0% | 3.1% | 2.9% | 28.0 | 0.0%
COc1ccccc1CNS(=O)(=O)c1ccc2c(c1)N(C(C)=O)CC(C)S2 (stereo unspecified) | -14.6% | ? | 3.3% | -1.2 | ?
COC(=O)c1cccc(NC(=S)NCc2ccc(Cl)cc2)c1 | -6.4% | ? | ? | 17.2 | -2.4%
Clc1ccc(CN2CCCCCCC2)cc1Cl | -3.3% | ? | -21.1% | 5.1 | 2.0%
CCc1ccc2[nH]c(=O)c(C3C(C#N)=C(N)Oc4c3ccc3cccnc43)cc2c1 (stereo unspecified) | ? | 8.2µM* | 11.6µM* | 99.0 | ?
CC1CCCCN1S(=O)(=O)c1ccc(C(=O)N(CCCN(C)C)c2nc3cc4c(cc3s2)OCO4)cc1 (stereo unspecified) | 4.1% | -7.2% | -29.5% | i | -1.1%
O=C(NC1CCCCC1)C(c1cccs1)N(Cc1cccs1)C(=O)c1ccco1 (stereo unspecified) | 8.2% | 9.2µM* | 14.6µM* | -11.8 | -1.1%
CC(O)(c1cccnc1)c1nc(-c2cccc(C#N)c2)cs1 (stereo unspecified) | 5.8% | 14.6µM* | 16.4µM* | 11.3 | 0.6%
CCn1c2ccccc2c2cc(NC(=O)c3cc(OC)cc(OC)c3)ccc21 | 1.3µM* | 0.731µM* | 1.03µM* | 18.8 | 1.46µM*
COc1cccc(Cn2c(=O)c(-c3cccs3)nc3cnc(N4CCNCC4)nc32)c1 | · | 18.4µM* | ? | · | ·
CS(=O)(=O)N1CCN(c2ccccc2NC(=O)CSc2ccc(Cl)cc2)CC1 | -14.5% | ? | ? | -28.1 | -12.2%
O=C(Nc1ccccc1N1CCOCC1)c1ccccc1[N+](=O)[O-] | -0.6% | -24.9% | -17.9% | 4.8 | 7.2%
CCOC(=O)C1(CCCc2ccccc2)CCN(C(=O)CCCn2cncn2)CC1 | -15.9% | 25.9µM* | ? | -7.9 | -17.3%
Cc1cc(O)c(C)c(O)c1C(=O)O | · | -13.4% | -0.1% | · | ·
CCC1CCCCN1CCCNC(=O)c1nn(C)c2c1CS(=O)(=O)c1ccccc1-2 (stereo unspecified) | -3.4% | 26.8% | 10.2% | -4.1 | 3.2%
CC(c1ccco1)N(Cc1ccco1)C(=O)Nc1ccccc1 (stereo unspecified) | 0.0% | -29.4% | -22.1% | -0.5 | 3.3%
CCOC(=O)C1(C)Oc2ccccc2C(c2ccc(OC)cc2)=C1C(=O)OC (stereo unspecified) | 1.3% | ? | ? | -12.3 | -3.2%
CCOC(=O)c1c(-c2cccs2)csc1NC(=O)CN1CCOCC1 | -19.5% | 20.6µM* | ? | -17.1 | -27.5%
Cc1ccc(NC=C(S(=O)(=O)c2ccccc2)S(=O)(=O)c2ccccc2)c(C)c1 | 12.0% | 20.6µM* | ? | -14.6 | 11.7%

From PubChem
